These results are taken from PubChem BioAssay.

Assay [1] can be described thus: Her2 expression decrease, cell viability multiplex – SKBR3 breast tumor cells, AlphaScreen, ATP viability, primary screen (AID 461;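 active means Her2 level under about 52% in both replicate screens, with viability over 70% of control, limit read from the data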;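 on Her2 level: lower value means less Her2 protein in the cells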;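 on viability: percent of carrier control wells set as 100% viability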). Conditions: SKBR3 Her2 protein level, 18-24 h, measured here: SKBR3 viability, ATP luminescence, at 10 µM.
Assay [2] has as its target Receptor tyrosine-protein kinase erbB-2 (Homo sapiens) (UniProt P04626). The assay is described as above. The settings on record: 18-24 h, at 10 µM, stronger effect = lower value.
Assay [3] can be described thus: reduced viability of SK-BR-3 breast cancer cells – cell-based, 24 h, human, pilot screen (AID 572;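 active means viability at or below 10% of carrier control in both of two separate runs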;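 further: compound exposure lasted between 18 and 24 h rather than exactly 24 h; 100% = carrier-treated control wells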). Conditions: SK-BR-3 viability, CellTiter-Glo luminescence, at 10 µM, stronger effect = lower value.
A short description of assay [4]: HUVEC growth inhibition – cell-based, human, primary screen (AID 575;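 active means viability at or below 30% in both replicate assays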;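 further: 100% = median of untreated cell wells with 0.1% DMSO on each plate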). The settings on record: HUVEC proliferation, CellTiter-Glo luminescence, 72 h; at 10 µM; stronger effect = lower value.
Assay [5] can be described thus: H69AR cell proliferation blockers – human, duplicate replicates, primary screen (AID 580).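 Further: 100% = mean luminescence of untreated wells and 0% = no signal.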 The settings on record: H69AR lung tumor cells viability, ATP luminescence, 72 h; at 10 µM; stronger effect = lower value.
Assay [6] can be described thus: MRP1 drug-resistance reversers in H69AR cells – cell-based, doxorubicin co-treatment, pilot screen (AID 601;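 active means viability loss from added drug above about 55%, and viability with drug at most 40%, in both replicates, limit read from the data, passing the limit was not always enough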). Conditions: CellTiter-Glo, 72 h, at 10 µM; for differential viability (reversal): stronger effect = higher value. Background: In ATP-based viability assays light output follows the ATP content of the culture.
A short description of assay [7]: yeast transport mutant growth inhibition pilot in 384-well plates, post-Golgi transport modulator project (AID 636; in the data active means inhibition above about 31%). Conditions: absorbance 615 nm, about 18 h, stronger effect = higher value.
A short description of assay [8]: growth suppression of yeast trafficking mutant, preliminary HTS, modulators of trafficking downstream of Golgi apparatus project, 1536-format plate, OD 615 nm (AID 637; in the data active means inhibition above about 30%). Conditions: yeast transport mutant growth, absorbance 615 nm, 18 h; stronger effect = higher value.
Assay [9] can be described thus: S. cerevisiae growth inhibition in permissive medium (OD615), pilot counter-assay for S. cerevisiae lifespan shortening project, permissive growth control (AID 705;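 active means growth inhibition above 25% in both replicates, a cutoff set 3 SD above the mean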). The settings on record: OD615, 24 h, at 10 µM, stronger effect = higher value.
Assay [10] in a line: S. cerevisiae growth inhibition in restrictive medium, OD615, pilot screen, restrictive growth control, yeast lifespan reduction project (AID 706;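 active means growth inhibition above a set limit, 3 SD over mean compound inhibition, in both replicates, cut at about 43% in these data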;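 further: modified DeaD lifespan yeast strain shifted to restrictive glucose medium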). Conditions: OD615, 48 h, at 10 µM, stronger effect = higher value.
Assay [11] can be described thus: doxorubicin toxicity protection in MRP-1 cells – H69AR cells, CellTiter-Glo, duplicate, MRP-1 activator project, pilot screen (AID 807;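 active means viability increase at or above a cutoff of the median across tested compounds plus 3 SD, cut at about 8.5% in these data, passing the limit was not always enough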;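 further: compound pretreatment 18-22 h then 72 h combined with doxorubicin; 0% = doxorubicin alone and 100% = vehicle without doxorubicin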). Conditions: H69AR viability with doxorubicin, CellTiter-Glo luminescence; at 10 µM; stronger effect = higher value.
Assay [12] is described as follows: viability of HCT116 without oncogenic beta-catenin – human colon tumor cells, pilot screen (AID 823;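 active means cell viability at or below a set limit in both duplicate runs, the limit being the all-compound median minus 4 SD, cut at about 23% in these data, passing the limit was not always enough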;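 further: 0% = wells killed by 20 µM Hyamine and 100% = untreated DMSO cell wells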). The settings on record: HCT116 beta-catenin knockout viability, CellTiter-Glo, 60 h; at 10 µM; stronger effect = lower value.
Assay [13] in a line: viability of PTEN-null HCT116 cells – cell-based, HCT116 clonal line, CellTiter-Glo, pilot screen (AID 824;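 active means viability at or below 27.92% in each of two runs, the all-compound median minus 4 SD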;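 further: 0% = 20 µM Hyamine control and 100% = vehicle cell control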). Conditions: HCT116 PTEN-deleted viability, 60 h, at 10 µM, stronger effect = lower value.
Assay [14] in a line: RAM pathway blockade in budding yeast – dse1pr::URA3 reporter, 5-FOA selection, pilot screen (AID 869;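 active means inhibition over a set limit, the all-compound mean plus 3 SD, in both replicate runs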;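 further: 0% = DMSO wells with no growth and 100% = 10 µM 1-NA-PP1 with full growth; RAM network block rescues cells from 5-FOA so hits raise OD615 growth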). Conditions: S. cerevisiae dse1pr::URA3 5-FOA growth, OD615, 2 d; at 10 µM; stronger effect = higher value; strain carries analog-sensitive mutant Cbk1 kinase.
[15] abbreviates: H69AR cells + 2 uM doxorubicin, measured here: viability with 2 uM doxorubicin, stronger effect = lower value.
Where [16] appears, read: H69AR cells, compound alone cytotoxicity.

Inconclusive results are not listed. Calls of active or inactive are those of the source.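 How the source made its calls, unless noted: active means viability at or under a set limit in both replicates, limit being median viability minus 3 SD (cut at about 48% in these data, passing the limit was not always enough); inconclusive means at or under the limit in just one replicate; inactive means at or above the limit in both replicates.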

Receptor tyrosine-protein kinase erbB-2 (Homo sapiens), sequence (P04626 whole entry, looked up): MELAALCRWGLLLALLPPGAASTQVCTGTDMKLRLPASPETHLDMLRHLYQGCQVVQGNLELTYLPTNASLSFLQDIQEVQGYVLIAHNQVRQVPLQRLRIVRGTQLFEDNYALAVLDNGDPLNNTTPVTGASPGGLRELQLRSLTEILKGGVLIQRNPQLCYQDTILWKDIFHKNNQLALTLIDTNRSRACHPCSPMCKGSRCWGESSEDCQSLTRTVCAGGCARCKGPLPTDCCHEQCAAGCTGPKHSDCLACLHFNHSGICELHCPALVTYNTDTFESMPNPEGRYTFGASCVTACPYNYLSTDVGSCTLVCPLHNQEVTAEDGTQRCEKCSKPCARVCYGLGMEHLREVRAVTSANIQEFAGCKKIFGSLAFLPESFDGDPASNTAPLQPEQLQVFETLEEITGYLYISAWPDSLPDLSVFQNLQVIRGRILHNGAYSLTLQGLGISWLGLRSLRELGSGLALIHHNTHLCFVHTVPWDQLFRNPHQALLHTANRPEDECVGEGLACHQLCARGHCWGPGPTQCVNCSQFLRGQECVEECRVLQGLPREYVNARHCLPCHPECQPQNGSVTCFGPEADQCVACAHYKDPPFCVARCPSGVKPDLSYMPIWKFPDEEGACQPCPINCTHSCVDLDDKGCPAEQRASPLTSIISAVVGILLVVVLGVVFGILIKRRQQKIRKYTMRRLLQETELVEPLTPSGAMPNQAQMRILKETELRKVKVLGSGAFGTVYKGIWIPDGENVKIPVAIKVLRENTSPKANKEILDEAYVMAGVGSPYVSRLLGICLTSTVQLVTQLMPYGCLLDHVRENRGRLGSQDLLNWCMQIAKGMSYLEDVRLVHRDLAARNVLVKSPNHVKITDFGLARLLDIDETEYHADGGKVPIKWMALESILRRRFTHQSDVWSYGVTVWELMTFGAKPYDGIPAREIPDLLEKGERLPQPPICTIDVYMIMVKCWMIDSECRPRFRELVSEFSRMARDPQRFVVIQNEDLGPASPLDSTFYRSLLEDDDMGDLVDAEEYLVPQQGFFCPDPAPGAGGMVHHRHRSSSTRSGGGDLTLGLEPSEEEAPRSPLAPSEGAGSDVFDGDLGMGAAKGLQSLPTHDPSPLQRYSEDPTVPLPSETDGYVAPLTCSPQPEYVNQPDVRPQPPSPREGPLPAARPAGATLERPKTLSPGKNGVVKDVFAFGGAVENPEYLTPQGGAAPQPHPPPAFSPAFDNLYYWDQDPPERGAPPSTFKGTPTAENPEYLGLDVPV

Broadly, the viability is a read-out of living cells in per cent, often relative to untreated cells. For orientation: inhibition means the relative decrease from the control value, in per cent. In the case of `COc1ccccc1N1CCN(C/C(O)=C(\C#N)c2nc(-c3ccccc3)cs2)CC1`, the viability in assay [1] is 94%; in assay [3], 94% (inactive); in [4] it was 84.1% (inactive); in [5] it was 90.8% (inactive); in assay [6] (setting [15]), 97.2%; in [6] (setting [16]), 90.8%. Besides, the Her2 level in assay [2] was 108% (inactive). In addition, the differential viability (reversal) in assay [6] (H69AR cells + 2 uM doxorubicin) was -6.43% (inactive). Moreover, the results for the inhibition in [7] and in assay [8] were 0.55% (inactive) and 12.5% (inactive), respectively.

Turning to `CC(C)CCNC(=O)C(c1ccco1)N(CC1CCCO1)C(=O)Cn1nnc2ccccc21` (configuration not stated), the viability in assay [1] is 100%; in assay [3] it was 100% (inactive); in assay [4], 101% (inactive); in assay [5], 94.4% (inactive); in assay [6] (setting [15]) it was 92.8%; in [6] (setting [16]), 94.4%. For the same compound, in assay [2], the Her2 level was 100% (inactive). In assay [6] (H69AR cells + 2 uM doxorubicin), the differential viability (reversal) is 1.64% (inactive). In addition, the inhibition in [7] is -0.67% (inactive); in [8] it was -0.16% (inactive).

Consider `O=C(CCSc1ccccc1)Nc1ccc(S(=O)(=O)N2CCOCC2)cc1`, for which the viability is 102% in assay [1]; 102% (inactive) in [3]; 81.2% (inactive) in assay [4]; 104% (inactive) in [5]; 91.6% in assay [6] (setting [15]); 104% in assay [6] (setting [16]). Also, in assay [2], the Her2 level was 83.5% (inactive). For the same compound, in assay [6] (H69AR cells + 2 uM doxorubicin), the differential viability (reversal) was 12.5% (inactive). Moreover, the results for the inhibition in assay [7] and in assay [8] were -9.18% (inactive) and -1.27% (inactive), respectively.

`CS(=O)(=O)N(CC(=O)Nc1cccc(F)c1)Cc1ccccc1`: the viability was 78.5% in assay [1]; 78.5% (inactive) in assay [3]; 87.5% (inactive) in assay [4]; 103% (inactive) in [5]; 90% in assay [6] (setting [15]); 103% in assay [6] (setting [16]). Moreover, the Her2 level in assay [2] was 87.5% (inactive). In assay [6] (H69AR cells + 2 uM doxorubicin), the differential viability (reversal) was 13.1% (inactive). For the same compound, the results for the inhibition in assay [7] and in [8] were -3.78% (inactive) and 2.3% (inactive), respectively.

Take `COc1ccc(/C=N/n2cnnc2SCc2ccc(OC)cc2)cc1`: the viability in assay [1] was 83.5%; in assay [3], 83.5% (inactive); in [4], 87.6% (inactive); in assay [5], 89.9% (inactive); in assay [6] (setting [15]), 96.7%; in assay [6] (setting [16]), 89.9%. The figures for the viability in assay [12] and in [13] were 90.6% (inactive) and 93.9% (inactive), respectively. In assay [2], the Her2 level was 90.5% (inactive). Also, the differential viability (reversal) in assay [6] (H69AR cells + 2 uM doxorubicin) was -6.8% (inactive). Moreover, the inhibition in assay [7] was 0% (inactive); in [8], 4% (inactive); in assay [14] it was 2.4% (inactive). Besides, the growth inhibition in [9] is 4.08% (inactive); in assay [10] it was 30.7% (inactive). Further, in [11], the viability increase is 3.56% (inactive).

With `CC1CC(C)CN(c2ncnc3c2cnn3-c2ccc(Cl)cc2)C1` (configuration not stated), the viability in assay [1] is 91.5%; in assay [3], 91.5% (inactive); in [4], 88.5% (inactive); in assay [5] it was 80.6% (inactive); in [6] (setting [15]) it was 76.9%; in [6] (setting [16]), 80.6%. The viability in assay [12] is 88.1% (inactive); in assay [13], 95.3% (inactive). Also, the Her2 level in [2] was 89.5% (inactive). The differential viability (reversal) in assay [6] (H69AR cells + 2 uM doxorubicin) is 3.71% (inactive). In addition, the inhibition was 0.53% (inactive) in [7], -1.64% (inactive) in assay [8] and 2.44% (inactive) in [14]. For the same compound, the growth inhibition in [9] was -5.74% (inactive); in assay [10], -8.12% (inactive). Moreover, the viability increase in assay [11] was 5.58% (inactive).

`Cc1occc1C(=O)Nc1cccc2ccccc12`: the viability in [1] is 86%; in assay [3], 86% (inactive); in [4] it was 62.9% (inactive); in assay [5], 73.2% (inactive); in assay [6] (setting [15]), 86.1%; in assay [6] (setting [16]), 73.2%. In addition, the Her2 level in assay [2] was 75.5% (inactive). For the same compound, the differential viability (reversal) in [6] (H69AR cells + 2 uM doxorubicin) was -12.8% (inactive). Moreover, the inhibition is -1.84% (inactive) in assay [7] and 1.77% (inactive) in assay [8].

With `CN(Cc1ccccc1)Cc1nc2c([nH]1)c(=O)[nH]c(=O)n2C`, the viability in assay [1] was 92%; in [3], 92% (inactive); in [4] it was 79.2% (inactive); in assay [5], 90.9% (inactive); in assay [6] (setting [15]) it was 82.6%; in assay [6] (setting [16]) it was 90.9%. For the same compound, in assay [2], the Her2 level is 90.5% (inactive). In addition, the differential viability (reversal) in assay [6] (H69AR cells + 2 uM doxorubicin) was 8.36% (inactive). Besides, the inhibition in assay [7] was -3.6% (inactive); in assay [8], -1.31% (inactive).

`CC(NC(=O)NCCCC(=O)O)(C(F)(F)F)C(F)(F)F`: the viability is 104% in [1]; 104% (inactive) in assay [3]; 97.6% (inactive) in assay [4]; 105% (inactive) in assay [5]; 96.5% in assay [6] (setting [15]); 105% in assay [6] (setting [16]). Further, the Her2 level in assay [2] is 82% (inactive). Moreover, the differential viability (reversal) in assay [6] (H69AR cells + 2 uM doxorubicin) was 8.72% (inactive). In addition, the inhibition in assay [7] is -7.53% (inactive); in assay [8], 1.59% (inactive).

As to `CSc1nc2ccc(Nc3nc(N4CCOCC4)nc(N4CCOCC4)n3)cc2s1`, the viability is 62.5% in assay [1]; 62.5% (inactive) in assay [3]; 18.5% (active) in assay [4]; 56.8% (inactive) in assay [5]; 60.5% in [6] (setting [15]); 56.8% in [6] (setting [16]). The viability in [12] was 68% (inactive); in [13] it was 66.5% (inactive). For the same compound, the Her2 level in assay [2] is 106% (inactive). In addition, the differential viability (reversal) in [6] (H69AR cells + 2 uM doxorubicin) is -3.63% (inactive). Moreover, the results for the inhibition in assay [7], in assay [8] and in assay [14] were 3.08% (inactive), -0.5% (inactive) and 1.97% (inactive), respectively. The growth inhibition is -4.93% (inactive) in assay [9] and -5.7% (inactive) in [10]. Further, the viability increase in [11] was -5.72% (inactive).

Turning to `C=CCN1C(=O)/C(=C2/Sc3ccccc3N2C)SC1=Nc1c(C)n[nH]c1C`, the viability in assay [1] was 107%; in [3] it was 107% (inactive); in [4] it was 85% (inactive); in assay [5], 75.5% (inactive). In assay [2], the Her2 level is 86.5% (inactive). In addition, the inhibition in assay [7] is -5.2% (inactive); in [8], 0.48% (inactive).

For the compound `O=C(COC(=O)c1cnccn1)c1ccc(OC(=O)c2ccccc2)cc1`, the viability was 104% in [1]; 104% (inactive) in assay [3]; 87.8% (inactive) in assay [4]; 96.2% (inactive) in assay [5]; 98.3% in [6] (setting [15]); 96.2% in assay [6] (setting [16]). For the same compound, the values for the viability in assay [12] and in [13] were 93.3% (inactive) and 95.2% (inactive), respectively. Besides, the Her2 level in [2] is 100% (inactive). In addition, in assay [6] (H69AR cells + 2 uM doxorubicin), the differential viability (reversal) is -2.16% (inactive). In addition, the inhibition in assay [7] is -1.67% (inactive); in [8], 5.67% (inactive); in [14] it was 2.84% (inactive). Besides, the growth inhibition in assay [9] is -19.2% (inactive); in assay [10], -15.1% (inactive). For the same compound, in [11], the viability increase is -0.85% (inactive).

For the compound `CC12COC3(C(=O)Nc4ccc(Cl)cn4)CC1CCC32C` (configuration not stated), the viability in assay [1] is 72%; in [3], 72% (inactive); in assay [4], 82.9% (inactive); in assay [5], 94.6% (inactive); in assay [6] (setting [15]), 85.1%; in assay [6] (setting [16]) it was 94.6%. The viability in [12] was 85.3% (inactive); in [13] it was 85.7% (inactive). Further, the Her2 level in [2] was 112% (inactive). Moreover, the differential viability (reversal) in assay [6] (H69AR cells + 2 uM doxorubicin) is 9.46% (inactive). The inhibition in assay [7] is 0% (inactive); in assay [8], -10% (inactive); in assay [14], 0.735% (inactive). Moreover, the growth inhibition in assay [9] is -15.9% (inactive); in [10] it was -9.37% (inactive). Moreover, the viability increase in assay [11] is -0.46% (inactive).
